Assay results taken from publication PMC7819943, “Rice protein-binding microarrays: a tool to detect cis-acting elements near promoter regions in rice”.
Whole data set: some 39,000 sequences, median “fluorescence intensity (a.u.)” near 4,300, cut for the highest 2% near 39,000. The full list was thinned out, with the highest values kept by preference.

Molecular target: T1, OsSMF1 (Oryza sativa, UniProt Q6ZLB0 1-436)
T1 sequence: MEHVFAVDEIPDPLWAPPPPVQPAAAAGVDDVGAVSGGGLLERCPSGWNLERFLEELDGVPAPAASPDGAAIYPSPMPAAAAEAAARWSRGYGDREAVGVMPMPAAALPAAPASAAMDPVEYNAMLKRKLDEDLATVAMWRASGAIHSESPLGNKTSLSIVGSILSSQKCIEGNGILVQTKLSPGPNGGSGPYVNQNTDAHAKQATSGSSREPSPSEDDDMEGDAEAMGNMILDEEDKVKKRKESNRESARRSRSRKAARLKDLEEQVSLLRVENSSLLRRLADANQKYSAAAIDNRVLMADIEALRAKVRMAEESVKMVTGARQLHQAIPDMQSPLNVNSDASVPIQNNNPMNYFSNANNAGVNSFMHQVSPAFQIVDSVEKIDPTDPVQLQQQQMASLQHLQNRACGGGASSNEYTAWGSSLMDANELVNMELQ
Experiment: protein-binding microarray (RPBM); PBS, 2% BSA, 51.3 ng/ul salmon testes DNA, 50 uM zinc acetate, 200 nM TF, 25 C, 1 h; high values mean tight binding
Conditions: protein: recombinant; tags: N-terminal polyhistidine and DsRed monomer fusion (pET32a); chain copies: 2; label: CyDye5-dUTP incorporated in the synthesized complementary strand; 3' TTTTT single-stranded linker to array surface; dsDNA, one strand shown
How it was run: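 In PBS with 2% BSA, salmon testes DNA and 50 µM zinc acetate, 200 nM protein was incubated on a custom Agilent array at 25 °C for 1 h and then washed off. The array had been made double-stranded by primer extension with Cy5-dUTP and blocked with 2% BSA. The proteins were transcription factors fused N-terminally to polyhistidine and DsRed, expressed in E. coli BL21-CodonPlus and purified on Ni–NTA. The binding signal is per-feature fluorescence intensity (arbitrary units) from an Axon 4000B scanner.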

Sequence | binding signal
CCCTCTCCACATTCTCTTCCACCTGTGTTCCCCTTTTCTTCGGAGTCACCTAGTGCAG | 3320 fluorescence intensity (a.u.)
CTAGTTCGCCTTCCACGTACGCACTTGGCGTCGTATCTGCCGGAGTCACCTAGTGCAG | 6440 fluorescence intensity (a.u.)
TGAGCTGCTTTTACACGTTGCTTTATTGACACTTGTTCACCGGAGTCACCTAGTGCAG | 45500 fluorescence intensity (a.u.)
TCCTTGATCCTTTATTTGATATTTGTTTAGATATATAATTCGGAGTCACCTAGTGCAG | 37900 fluorescence intensity (a.u.)
TCATCATCAAGACTGAGTCACTGACACGTGTGCACCTATGCGGAGTCACCTAGTGCAG | 27900 fluorescence intensity (a.u.)
CTCTCCTACAATAGGATGGACTATGTGACGTAGCACAATGCGGAGTCACCTAGTGCAG | 7860 fluorescence intensity (a.u.)
TTATTATTATTGGATGGTTAGATGACAAATCCAACCTCACCGGAGTCACCTAGTGCAG | 3640 fluorescence intensity (a.u.)
GCCCGTGCCAGGGCTGCTACCTCGGCACACTGGCCGGCACCGGAGTCACCTAGTGCAG | 3350 fluorescence intensity (a.u.)
GGGACGAGAGGAGCAACGCGCGGGCGCCGGCTGGCAAGAGCGGAGTCACCTAGTGCAG | 3960 fluorescence intensity (a.u.)
ACACTATGATTATAATATATTTACATGTGTGAATTGTTTACGGAGTCACCTAGTGCAG | 3640 fluorescence intensity (a.u.)
CGGGCACTCTCGTCTCCGACGTGAAGGCCCGAGATCACTGCGGAGTCACCTAGTGCAG | 60900 fluorescence intensity (a.u.)
ACGAGCCCACGAGGTTGATGACGACGAAGCCGAAGAGTTGCGGAGTCACCTAGTGCAG | 4660 fluorescence intensity (a.u.)
GGGAGGTGTGGTGATCGATCGCCATGCGCGGATTTTCTAACGGAGTCACCTAGTGCAG | 5590 fluorescence intensity (a.u.)
AGAGAGGGAAGGGAGGGAGGGAGGGAGGAGGGAGAGATCTCGGAGTCACCTAGTGCAG | 6770 fluorescence intensity (a.u.)
AAAATTATTAACTTCTTGTTTCGATCACCCTAATAAATAGCGGAGTCACCTAGTGCAG | 41000 fluorescence intensity (a.u.)
GGGTTGTGGTTGTTGTACGTTGTTGTTGACGGCGATGGTTCGGAGTCACCTAGTGCAG | 3460 fluorescence intensity (a.u.)
ATGCATGACAGCACACCACACATTGACACCACTGAGGCAGCGGAGTCACCTAGTGCAG | 3260 fluorescence intensity (a.u.)
CCTCCGACATCTCCAGCCAATTCCAGCTCAGCTCTCGCCGCGGAGTCACCTAGTGCAG | 4150 fluorescence intensity (a.u.)
AATATTTACATTACTAAATTAGTTTTATTAAATTAATAATCGGAGTCACCTAGTGCAG | 19800 fluorescence intensity (a.u.)
AATAAGTGCAGTTGTGGGAATCCGTGTTGAACGTTTGACCCGGAGTCACCTAGTGCAG | 14300 fluorescence intensity (a.u.)
TTCGTGGCGGCTCCTCCTGTGCCATGGCCGCCGATGGTGACGGAGTCACCTAGTGCAG | 3320 fluorescence intensity (a.u.)
CAAAAGGACCATGGTGTGTGGATGACATGACTAGTGAGGCCGGAGTCACCTAGTGCAG | 4650 fluorescence intensity (a.u.)
GATTACATGTAGACTATTTATCTACGTGGACAAAATCTCTCGGAGTCACCTAGTGCAG | 13100 fluorescence intensity (a.u.)
TTTCTTAACTCGACACGCAATGTATTGTTATTTACGATTCCGGAGTCACCTAGTGCAG | 3740 fluorescence intensity (a.u.)
TACTTTAAATGTGTGTCCGTATATCCGATGTGACACGCCACGGAGTCACCTAGTGCAG | 3870 fluorescence intensity (a.u.)
AAACCCAAGCAAACCAGCAGCTACTAAGCAAAGCACAACCCGGAGTCACCTAGTGCAG | 33900 fluorescence intensity (a.u.)
ACTACACCGTCGCAGCGCACCCACGTGACACGCAGCCACACGGAGTCACCTAGTGCAG | 4730 fluorescence intensity (a.u.)

Sequence | binding signal
ATTTTGGTCAAATTTAAACTAATCTAAGTTTGACTAATTTCGGAGTCACCTAGTGCAG | 8280 fluorescence intensity (a.u.)
AATCCATAATTAGAGAATGTTTACTGTAGCATCACATAGGCGGAGTCACCTAGTGCAG | 3290 fluorescence intensity (a.u.)
CATACATGGAAAAGACAAATCGCCTGGTGCATGAGGCGCTCGGAGTCACCTAGTGCAG | 40600 fluorescence intensity (a.u.)
TTTGGTTTCCGGCCAAACATTGCCACGCCTAACTTAAGGCCGGAGTCACCTAGTGCAG | 5170 fluorescence intensity (a.u.)
GTAAGAATTGGCTGTTAGATTGGCTATAAATGAATTGGAGCGGAGTCACCTAGTGCAG | 50800 fluorescence intensity (a.u.)
AGAAGCGCGCCGAGGAGGCCCGCTCGTTCAACCGCGCCGCCGGAGTCACCTAGTGCAG | 65500 fluorescence intensity (a.u.)
GATTCATTTAACAATTATATGAATGTGGGAAATGCTAGAACGGAGTCACCTAGTGCAG | 44400 fluorescence intensity (a.u.)
CAGTAAGCTAGCAAACAAACACACAAGAATATTTGTGATCCGGAGTCACCTAGTGCAG | 39900 fluorescence intensity (a.u.)
CACATCGAACGGTCCAAGAACAACCACATCACCAATGTGCCGGAGTCACCTAGTGCAG | 3710 fluorescence intensity (a.u.)
GCTATATATTTGTTGATCAGCTAGGCTGTCAGCAGTTTAGCGGAGTCACCTAGTGCAG | 3650 fluorescence intensity (a.u.)
ATTAAGCACTACGTCAGATATGATTGGCCATCATTGCATTCGGAGTCACCTAGTGCAG | 3150 fluorescence intensity (a.u.)
CGTGCTCACGAAACCCGATCGATCGGTGATCTGCACCGTCCGGAGTCACCTAGTGCAG | 45200 fluorescence intensity (a.u.)
CTGCTCCACGCATTCACCAACGCTCCCTGCGATGTTTTAGCGGAGTCACCTAGTGCAG | 4260 fluorescence intensity (a.u.)
GCAAAAGCATCTTGGAGGAGATACAGTCAGCTGGCAATCCCGGAGTCACCTAGTGCAG | 4160 fluorescence intensity (a.u.)
CGCCGTCGACACGTGGGGCCCCTCCTCCCGCCGCCGCCGCCGGAGTCACCTAGTGCAG | 9020 fluorescence intensity (a.u.)
CTTGCCGTCGACGCGAAGGAACCGCCACCCGACGTCAGCTCGGAGTCACCTAGTGCAG | 5610 fluorescence intensity (a.u.)
AGCTTCGGAGGCTGTACACGTAATGTGGTCGCTTGTTTGTCGGAGTCACCTAGTGCAG | 9220 fluorescence intensity (a.u.)
CATCAAACAACCAGTTTCTTAGGATGTCTTTTAACCGTGACGGAGTCACCTAGTGCAG | 23200 fluorescence intensity (a.u.)
CACACGCCAACCCGGCCCCACACGTCAGCCACTCCCACTGCGGAGTCACCTAGTGCAG | 7300 fluorescence intensity (a.u.)
CGACCTGAGGTTGGCGGTCGGCATGACGTCACGGGTGGGACGGAGTCACCTAGTGCAG | 24200 fluorescence intensity (a.u.)
CACCTCCCCTTCCCATCCCAACCGGCCAACCCTCCCCACCCGGAGTCACCTAGTGCAG | 13900 fluorescence intensity (a.u.)
ATTTTATTATTCTTGCAGATCAAATTGCCACGTAAGCGTCCGGAGTCACCTAGTGCAG | 47800 fluorescence intensity (a.u.)
AAAGGAAAGGCGCGTCACGGCGTCAGACGAGACGACGACGCGGAGTCACCTAGTGCAG | 3340 fluorescence intensity (a.u.)
AATCAAACTTTCAATTTTAGCGTGAACTAAACACACCCTTCGGAGTCACCTAGTGCAG | 3680 fluorescence intensity (a.u.)
ATAAATAGAATGCTGACTGGACTGCCACGCGTACGCCATGCGGAGTCACCTAGTGCAG | 22000 fluorescence intensity (a.u.)
CTCCCTAGTCCACAAAACCTAGTGACGCGGCGAAACCCAACGGAGTCACCTAGTGCAG | 5660 fluorescence intensity (a.u.)
GATAGGAGGGGATAACTTGTTTCATATTTTGTGCCGGGTTCGGAGTCACCTAGTGCAG | 3710 fluorescence intensity (a.u.)
